# From PubChem BioAssay AID2314 (National Center for Advancing Translational Sciences (NCATS), 2010)
# About 37,000 (12%) of roughly 300,000 compounds were called active. The sample holds actives, similar compounds and a random draw of the others, so the mix is not that of the screen. Unmarked numbers belong to inactive results. Rule as the data show it: active = max response mostly above about 13% (no sharp cut-off); inactive = mostly below about 14%.
# Experiment: Cycloheximide Counterscreen for Small Molecule Inhibitors of Shiga Toxin; also: read at 38.3 µM for the half of the compounds with a filed dose; 0% is about no effect
# Settings: cell reporter, cycloheximide protein synthesis inhibition counterscreen; hits give high values
row,Structure (SMILES),max response
1,COc1ccc2c3c(c(=O)oc2c1)C1O[C@](CCCCN2C(=O)c4ccccc4C2=O)(Cc2c1ccc1ccccc21)O3,-1.56%
2,COC(=O)c1ccccc1NC(=O)CSc1n[nH]c(-c2ccncc2)n1,-2.03%
3,COc1ccc(N=C(C)c2sc3ccccc3c2O)cc1,43.2% (active)
4,O=C1OCCN1C(=O)[C@H]1[C@H](c2ccc(F)cc2)C(c2ccccc2)=NN1c1ccc(Br)cc1,5.32%
5,CCN(CC)CCCNC(=O)CCn1nc(-c2ccc(Cl)cc2)ccc1=O,-2.58%
6,O=C(Nc1cccc2ccccc12)N1CCN(Cc2ccc3c(c2)OCO3)CC1,-0.788%
7,O=C(Nc1ccc2c(c1)OCCO2)c1cnccn1,33%
8,CCOC(=O)[C@@H]1[C@H]2COc3cc(OC)ccc3[C@@H]2N2C(=O)N(c3cccc(C)c3)C(=O)[C@@]12C,-1.45%
9,CCCCCn1c(=O)c(C(=O)Nc2c(C)n(C)n(-c3ccccc3)c2=O)c(O)c2ccccc21,-1.67%
10,Cc1cccc(-c2nc(CS(=O)CC(=O)NC(C)CCc3ccccc3)c(C)o2)c1 (stereo not given),-0.794%
11,COc1cccc2sc(N(CCCN(C)C)C(=O)C(c3ccccc3)c3ccccc3)nc12,-11.2%
12,Cc1cc(C(C)(C)C)oc1C(=O)N(CC(=O)NC1CCCC1)Cc1ccc(Cl)cc1,2.13%
13,CNC(=O)c1ccc2nc(NC(C)=O)sc2c1,38% (active)
14,CC(C)C[C@@H](N)c1nnc(SCC(=O)c2ccc(Cl)cc2)o1,-2.64%
15,COc1ccc(Br)cc1C1C2C=CCC(C)C2C(=O)N1Cc1ccccc1 (stereo not given),2.32%
16,CCOc1ccccc1Nc1ccc2nonc2c1[N+](=O)[O-],-3.05%
17,CCCCC1S/C(=N/N=C/c2cccs2)NC1=O (stereo not given),-2.78%
18,S=C(NCCc1ccccc1)NCc1ccccc1Cl,2.05%
19,CCN(CC)C(=O)CN(c1cccc(OC)c1)S(=O)(=O)c1ccc(C)cc1,1.38%
20,COc1ccc(O)c(/C=N/N=C/c2cccc([N+](=O)[O-])c2)c1,-1.21%

row,Structure (SMILES),max response
1,Cc1ccc(NC(=S)NC(NC(=O)Cc2cccc3ccccc23)C(Cl)(Cl)Cl)cc1 (stereo not given),-3%
2,Cc1nonc1C(=O)N/N=C/c1ccc(O)cc1,37.3% (active)
3,N#Cc1nc(COc2ccc(-c3ccccc3)cc2)oc1NCc1cccnc1,9.29%
4,Cc1cccc(C(=O)Nc2ccccc2C(=O)NCc2cccnc2)c1,-1.87%
5,N#Cc1ccc(-c2nc3cc(C#N)c(C#N)cc3nc2-c2ccccc2)cc1C#N,18.4%
6,Cc1ccc(S(=O)(=O)N(C)C)cc1NC(=O)C1Cc2ccccc2CN1C(=O)c1ccco1 (stereo not given),-2.92%
7,COCc1c(C(=O)N/N=C\c2cccnc2)nnn1-c1nonc1N,-4.36%
8,NC(=O)c1oc2ccccc2c1NC(=O)Cc1ccccc1,-2.17%
9,Nc1nc(SCC(=O)Nc2ccc(Cl)cc2C(F)(F)F)n[nH]1,-3.77%
10,N#C/C(=C/c1ccc(Cl)cc1)NC(=O)c1ccccc1,17.9%
11,CCCCn1c(N)c(N(CC)C(=O)c2ccccc2C(F)(F)F)c(=O)[nH]c1=O,-3.22%
12,Cc1nc2ccc(C(=O)N3CCN(c4ccccc4)CC3)cc2s1,-1.5%
13,Cn1c(SCC(=O)Nc2ccc(Cl)cc2)nc(O)cc1=O,-0.536%
14,COCCCN1C(=O)c2ccc(C(=O)Nc3ccc(OC)cc3OC)cc2C1=O,0.803%
15,O=C(c1cccc(S(=O)(=O)Nc2ccccc2Cl)c1)N1CCN(C(=O)c2ccco2)CC1,-0.249%
16,Cc1cccc(N2C(=O)C3C(c4ccccc4)OC4(C(=O)c5ccccc5C4=O)C3C2=O)c1 (stereo not given),7.54%
17,OCCCN1c2ccccc2Nc2nnc(-c3ccccc3)cc21,36.8% (active)
18,COC(=O)CCCCCN1C(=O)NC(c2ccc(-c3ccccc3)cc2)C(C(=O)OCc2ccccc2)=C1C (stereo not given),-3.62%
19,O=C(Cc1cccs1)N(CC1CCCO1)C1(C(=O)NC2CCCCC2)CCCCC1 (stereo not given),-1.59%
20,CN1C(=O)c2cccc3c(N)ccc(c23)C1=O,-4.64%

row,Structure (SMILES),max response
1,CCN(CC(=O)Nc1ccc(C)c(S(=O)(=O)N(C)C)c1)Cc1ccccc1,10.7%
2,Cc1ccc(Nc2nc(N)nc(CSc3nnc(C)s3)n2)cc1,34.9% (active)
3,Cc1ccccc1OC/C(O)=C(\C#N)c1nc2ccccc2[nH]1,0.892%
4,C=CCOC(=O)C1=C(C)N=C2SCCC(=O)N2C1/C=C/c1ccccc1OC (stereo not given),-1.27%
5,COc1ccc(CNC(=O)c2c[nH]c3c(OC)cc(OC)cc3c2=O)cc1,2.74%
6,O=P(O)(CN1CCCCCC1)C1Cc2ccccc2C1,-0.763%
7,O=C(NCCc1c[nH]c2ccccc12)c1cc2ccccc2oc1=O,52.8% (active)
8,Cc1ccc(N(C(=O)CNC(=O)c2ccco2)C(C(=O)NC2CCCC2)c2ccncc2)cc1 (stereo not given),-1.23%
9,Cc1ccccc1NC(=O)CCNS(=O)(=O)c1ccc2[nH]c(=O)oc2c1,-2.26%
10,O=c1nc(N/N=C/c2ccco2)cn[nH]1,35.1% (active)
11,COc1ccc(N2CCN(C(C)=C3C(=O)c4ccccc4C3=O)CC2)cc1,40.7% (active)
12,CCOc1ccc(OCc2ccc(C(=O)Nc3cccc(C)n3)o2)cc1,21.2% (active)
13,COc1ccc(Cc2nc(-c3ccccn3)no2)cc1OC,33% (active)
14,C/C(=N\Nc1nncc2ccccc12)c1ccc(Cl)c([N+](=O)[O-])c1,17.3% (active)
15,Cc1ccccc1C(=O)Nc1ccccc1NC(=O)c1ccccc1C,-4.55%
16,CCCCCN(C(=O)CCC(=O)OCC(=O)NCc1ccc(OC)cc1)c1c(N)n(CCCC)c(=O)[nH]c1=O,-0.685%
17,CN(C(=O)CC1C(=O)NCCN1Cc1ccc2ccccc2c1)C1CCOCC1 (stereo not given),0.547%
18,CC1(c2ccc(Cl)cc2)NC(=O)N(CC(=O)c2ccc3c(c2)OCO3)C1=O (stereo not given),14.2%
19,CCOc1ccccc1NC(=O)CCS(=O)(=O)c1cccc2nsnc12,-6.23%
20,Cc1ccc(C(=O)Nc2nnc(C3=COCCO3)o2)cc1C,14.8% (active)
